# The campaign covered roughly 69,000 compounds. About 8,600 (12%) showed an effect of 50% or more. The list comes from a sample in which strong results are over-represented; it also holds similar structures and randomly drawn compounds.
# Tested on: Plasmodium berghei
# Assay: Screen against P. berghei liver stage (PbLuc), transformed with Luciferase, at 10uM
# Type: functional, HepG2
# Settings: tested at 10 uM
row,SMILES,INHIBITION
1,CC(C)C(=O)N1CCCC2(CCCN2Cc2cccnc2)C1 (stereo not drawn),10.5%
2,CC(C)(C)c1nc(CNC2CCCN(c3cccnn3)C2)no1 (stereo not drawn),79.2%
3,CN(Cc1cnccn1)S(=O)(=O)c1ccc(C(F)(F)F)nc1,75.5%
4,O=C1CC(c2ccc(Cl)c(Cl)c2)c2c(n3ccsc3nc2=O)N1 (stereo not drawn),36.2%
5,O=C1CC2(CCCCN2C(=O)c2ccoc2)CN1Cc1ccccc1 (stereo not drawn),24.8%
6,COc1ccc2c(C)c(C(=O)NC3CCN(S(C)(=O)=O)CC3)oc2c1,-112%
7,CCCN(CCOC)c1nc(C)nc2sccc12,53.9%
8,NC(=O)c1cnn2c1NCC(CNC1(c3ccccc3)CCC1)C2 (stereo not drawn),33.7%
9,Cc1nc(Cn2c(=O)cnc3ccccc32)n(C)n1,17.6%
10,CC(C)(C)c1n[nH]cc1CNC1CCC(C(F)(F)F)CC1 (stereo not drawn),-32.6%
11,O=C(CC1CC1)N1Cc2nccn2CC(Cn2ncccc2=O)C1 (stereo not drawn),-13.2%
12,COCCn1c(-c2cccc(OC)c2)cnc1NC(=O)NCC(C)C,25.1%
13,Cc1cccc(CN2CCCC2c2cccc(Nc3nccs3)n2)c1 (stereo not drawn),72%
14,O=C(NCCO)C1(Cc2ccccc2-c2cccnc2)CCOCC1,-43%
15,Cc1ccc2nc(CN3CCN(C4CCCC4)C(=O)C3)cc(O)c2c1,-0.529%
16,c1c(CN2CCCCC2)nc2n1CCNC2,-46.4%
17,CN1Cc2ccccc2CC2(CCN(CCO)CC2)C1=O,-9.23%
18,CC(C)(C)c1cnc(CN2CCC[C@H]2CO)o1,34.1%
19,Cc1ccc(C(=O)NCc2ccnc(N3CCN(C)CC3)c2)cn1,38.9%
20,CN(C)C(=O)[C@@H]1CCO[C@@H]2CCN(Cc3ccccc3)C[C@@H]21,-11.5%
21,CNC(=O)CN1CCOCC2(CCCN(CCc3ccccc3)C2)C1 (stereo not drawn),43.2%
22,O=C(CCc1nc2cccnc2[nH]1)Nc1ccc2c(c1)NC(=O)CO2,14.8%
23,COCCNC(=O)[C@@]12CCO[C@@H]1CCN(Cc1scnc1C)C2,8.67%
24,CC(C)c1nc(C(=O)N2CCOCC2CC(=O)c2ccco2)cs1 (stereo not drawn),37.4%
25,COCCN1C[C@@H]2[C@@H](OC)CCN(S(=O)(=O)c3cccnc3)[C@@H]2C1,31.1%
26,CC(C)N1CCC(C(=O)N2CCc3c(nc(CC4CC4)[nH]c3=O)C2)CC1,53.8%
27,Cc1nc(NC(=O)CN2C(=O)c3ccccc3NC2C(C)C)sc1C (stereo not drawn),32.2%

row,SMILES,INHIBITION
1,OCCOc1ccc(NCc2cccnc2)cn1,59.5%
2,CNC(=O)N(Cc1c(F)cccc1F)C1CCCC1,16.1%
3,COc1ccc(-c2cnc(N(C)C)nc2C2CNCCO2)cc1 (stereo not drawn),21.7%
4,CC(C)(O)CCc1cccc(C(=O)NCc2nccs2)c1,56.3%
5,CC[C@@]1(O)CCN(C(=O)c2ccc(-n3cnnc3)cc2)C[C@H]1O,20.6%
6,CCN(c1ccsc1C(=O)N1CCCCC1)S(=O)(=O)c1ccccc1,-10.8%
7,CCN(Cc1ccccc1O)CC1(C)Cc2c(N)nc(N)nc2O1 (stereo not drawn),16.7%
8,CCN(CC)CCNC(=O)c1cc(C(C)C)nc(N2CCCC2)n1,15.8%
9,CN(C)CCOCc1nnc2n1CCN(Cc1cccs1)CC2,-35%
10,c1cc(CN2CCCC3(COCCN(Cc4c[nH]nn4)C3)C2)cs1 (stereo not drawn),-4.88%
11,COc1ccccc1OC1CN(C(=O)CN(C)Cc2ccncc2)C1,-2.04%
12,CS(=O)(=O)N[C@@H]1CN(Cc2ccc3ncccc3c2)C[C@H]1O,23.9%
13,Cc1cccc(C(=O)N2CCCN(CCCSCC#N)CC2)c1,59.2%
14,COCCC(=O)N1CCC2(COCc3cnc(-c4cccnc4)nc32)C1 (stereo not drawn),33.1%
15,COc1ccc(C(=O)NCCCNc2ncccn2)c(OC)c1,30.8%
16,Cc1cc(-c2cnn(CCNC(=O)c3cc[nH]n3)c2C2CC2)on1,18.9%
17,Cc1ccc(C(=O)N2CCN(Cc3ccsc3)CC2)n1C,9.32%
18,Cc1cc(C)n(CC2CCCN2C(=O)c2ccc3ccccc3n2)n1 (stereo not drawn),21%
19,COCCNC(=O)[C@H]1CN(Cc2nccs2)C[C@H]2OCC[C@@H]12,-3.19%
20,CNc1nc(C)c(C(=O)N2C[C@@H]3CC[C@H]2CN(c2cnccn2)C3)s1,-26.1%
21,COc1ccc(OC2CCN(C(=O)c3cnc(C)s3)CC2)cc1,30.8%
22,O=C(CCCOCc1ccccc1)N1CCCC(n2cncn2)C1 (stereo not drawn),21.6%
23,Cc1nc2ccccc2nc1CN(C)CC1CCCN1c1cccnn1 (stereo not drawn),10.2%
24,CN(C)C(=O)[C@H]1C[C@H]2OCC[C@H]2N(Cc2ccc3c(c2)OCO3)C1,28.7%
25,COC(=O)N1CC[C@@]2(C1)[C@H](OC)CN(c1ccccc1)S2(=O)=O,31.3%
26,Cc1ncsc1C(=O)NCc1ccnc(OCC(F)(F)F)c1,73.05%
